Our source for the inhibition values is ChEMBL document CHEMBL1961873, “Compounds: GSK PKIS; Assays: Nanosyn kinase panel” (2012).

Assay [1] concerns the target Tyrosine-protein kinase receptor UFO (Homo sapiens) (UniProt P30530). The conditions noted are these: at 1 µM.
The target in assay [2] is Tyrosine-protein kinase Blk (Homo sapiens) (UniProt P51451). To be noted: at 0.1 µM.
The target is the same in assay [3]. The conditions noted are these: at 1 µM.
Assay [4] deals with T1, Cytoplasmic tyrosine-protein kinase BMX (Homo sapiens) (UniProt P51813).
T1 sequence (whole entry): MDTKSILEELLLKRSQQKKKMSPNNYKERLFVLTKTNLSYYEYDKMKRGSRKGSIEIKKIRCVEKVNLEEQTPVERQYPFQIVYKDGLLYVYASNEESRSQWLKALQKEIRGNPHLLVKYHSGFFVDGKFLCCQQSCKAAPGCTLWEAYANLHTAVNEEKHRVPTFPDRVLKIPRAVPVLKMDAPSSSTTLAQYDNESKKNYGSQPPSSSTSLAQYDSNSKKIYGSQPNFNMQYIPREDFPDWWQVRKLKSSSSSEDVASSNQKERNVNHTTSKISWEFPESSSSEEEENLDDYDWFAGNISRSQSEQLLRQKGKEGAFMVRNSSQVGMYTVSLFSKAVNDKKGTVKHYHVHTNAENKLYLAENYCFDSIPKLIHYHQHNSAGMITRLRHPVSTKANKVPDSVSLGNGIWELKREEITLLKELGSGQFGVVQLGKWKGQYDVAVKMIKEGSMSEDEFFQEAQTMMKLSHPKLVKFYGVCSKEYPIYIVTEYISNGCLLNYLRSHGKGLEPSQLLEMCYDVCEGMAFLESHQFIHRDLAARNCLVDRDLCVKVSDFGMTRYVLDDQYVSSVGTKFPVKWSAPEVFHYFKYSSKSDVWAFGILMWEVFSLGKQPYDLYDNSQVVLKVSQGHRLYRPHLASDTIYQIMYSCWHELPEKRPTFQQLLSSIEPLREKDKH
The conditions noted are these: at 1 µM.

The target in assay [5] is Protein-tyrosine kinase 6 (Homo sapiens) (UniProt Q13882). The conditions noted are these: at 0.1 µM.
Sequence of Protein-tyrosine kinase 6 (Homo sapiens) (Q13882 whole entry, looked up): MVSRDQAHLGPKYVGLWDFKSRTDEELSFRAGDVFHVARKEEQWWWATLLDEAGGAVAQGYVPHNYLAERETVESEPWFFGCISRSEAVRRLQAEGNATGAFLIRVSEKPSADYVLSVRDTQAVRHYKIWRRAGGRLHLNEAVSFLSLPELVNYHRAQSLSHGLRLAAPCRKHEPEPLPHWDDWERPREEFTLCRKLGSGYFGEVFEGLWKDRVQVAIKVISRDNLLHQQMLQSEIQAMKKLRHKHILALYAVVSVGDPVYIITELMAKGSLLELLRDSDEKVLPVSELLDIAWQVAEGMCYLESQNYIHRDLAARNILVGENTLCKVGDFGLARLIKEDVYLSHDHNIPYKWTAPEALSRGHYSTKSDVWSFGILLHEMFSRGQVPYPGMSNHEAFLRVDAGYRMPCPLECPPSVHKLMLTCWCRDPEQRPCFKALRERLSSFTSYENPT
Assay [6] shares this target. To be noted: at 1 µM.
The target of assay [7] is Tyrosine-protein kinase BTK (Homo sapiens) (UniProt Q06187). The conditions noted are these: at 0.1 µM.
Sequence of Tyrosine-protein kinase BTK (Homo sapiens) (Q06187 whole entry): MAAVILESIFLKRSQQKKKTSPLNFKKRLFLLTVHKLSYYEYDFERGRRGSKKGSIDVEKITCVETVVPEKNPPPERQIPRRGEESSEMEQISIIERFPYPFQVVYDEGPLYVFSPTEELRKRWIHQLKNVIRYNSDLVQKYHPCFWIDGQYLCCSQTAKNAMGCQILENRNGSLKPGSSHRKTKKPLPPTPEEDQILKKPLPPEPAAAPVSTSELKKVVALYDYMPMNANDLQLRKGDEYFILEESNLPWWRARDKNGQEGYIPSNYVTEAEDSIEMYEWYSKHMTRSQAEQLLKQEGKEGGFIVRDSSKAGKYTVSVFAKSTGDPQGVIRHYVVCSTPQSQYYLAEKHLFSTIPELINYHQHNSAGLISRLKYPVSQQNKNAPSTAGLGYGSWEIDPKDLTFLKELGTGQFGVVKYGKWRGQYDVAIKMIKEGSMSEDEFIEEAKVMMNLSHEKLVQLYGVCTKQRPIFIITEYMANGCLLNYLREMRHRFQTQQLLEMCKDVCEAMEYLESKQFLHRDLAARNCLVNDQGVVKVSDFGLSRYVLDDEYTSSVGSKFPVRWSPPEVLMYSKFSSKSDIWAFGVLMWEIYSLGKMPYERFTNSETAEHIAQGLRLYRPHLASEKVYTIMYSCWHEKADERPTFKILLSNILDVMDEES
For assay [8] the target is unchanged. The conditions noted are these: at 1 µM.
For assay [9], the target named is Tyrosine-protein kinase CSK (Homo sapiens) (UniProt P41240). To be noted: at 0.1 µM.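 Also: value given is the averaged percent inhibition of CSK kinase activity, from the GSK PKIS kinase inhibitor set screening panel.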
Sequence of Tyrosine-protein kinase CSK (Homo sapiens) (P41240 2-450 limits assumed): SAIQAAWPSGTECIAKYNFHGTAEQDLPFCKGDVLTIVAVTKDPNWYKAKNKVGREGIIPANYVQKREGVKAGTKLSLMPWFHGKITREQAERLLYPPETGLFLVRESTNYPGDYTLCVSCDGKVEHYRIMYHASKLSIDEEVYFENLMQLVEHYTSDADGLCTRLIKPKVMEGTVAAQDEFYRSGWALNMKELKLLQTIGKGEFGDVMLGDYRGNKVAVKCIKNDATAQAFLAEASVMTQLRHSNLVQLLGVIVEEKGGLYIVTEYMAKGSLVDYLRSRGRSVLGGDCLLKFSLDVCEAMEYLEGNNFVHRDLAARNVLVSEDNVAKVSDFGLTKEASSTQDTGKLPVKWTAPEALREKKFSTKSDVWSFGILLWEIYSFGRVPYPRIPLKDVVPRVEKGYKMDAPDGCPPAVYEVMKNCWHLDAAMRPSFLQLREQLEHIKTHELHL
In assay [10] the target is T1, Cytoplasmic tyrosine-protein kinase BMX (Homo sapiens). The conditions noted are these: at 0.1 µM.

Sequence of Tyrosine-protein kinase receptor UFO (Homo sapiens) (P30530 whole entry): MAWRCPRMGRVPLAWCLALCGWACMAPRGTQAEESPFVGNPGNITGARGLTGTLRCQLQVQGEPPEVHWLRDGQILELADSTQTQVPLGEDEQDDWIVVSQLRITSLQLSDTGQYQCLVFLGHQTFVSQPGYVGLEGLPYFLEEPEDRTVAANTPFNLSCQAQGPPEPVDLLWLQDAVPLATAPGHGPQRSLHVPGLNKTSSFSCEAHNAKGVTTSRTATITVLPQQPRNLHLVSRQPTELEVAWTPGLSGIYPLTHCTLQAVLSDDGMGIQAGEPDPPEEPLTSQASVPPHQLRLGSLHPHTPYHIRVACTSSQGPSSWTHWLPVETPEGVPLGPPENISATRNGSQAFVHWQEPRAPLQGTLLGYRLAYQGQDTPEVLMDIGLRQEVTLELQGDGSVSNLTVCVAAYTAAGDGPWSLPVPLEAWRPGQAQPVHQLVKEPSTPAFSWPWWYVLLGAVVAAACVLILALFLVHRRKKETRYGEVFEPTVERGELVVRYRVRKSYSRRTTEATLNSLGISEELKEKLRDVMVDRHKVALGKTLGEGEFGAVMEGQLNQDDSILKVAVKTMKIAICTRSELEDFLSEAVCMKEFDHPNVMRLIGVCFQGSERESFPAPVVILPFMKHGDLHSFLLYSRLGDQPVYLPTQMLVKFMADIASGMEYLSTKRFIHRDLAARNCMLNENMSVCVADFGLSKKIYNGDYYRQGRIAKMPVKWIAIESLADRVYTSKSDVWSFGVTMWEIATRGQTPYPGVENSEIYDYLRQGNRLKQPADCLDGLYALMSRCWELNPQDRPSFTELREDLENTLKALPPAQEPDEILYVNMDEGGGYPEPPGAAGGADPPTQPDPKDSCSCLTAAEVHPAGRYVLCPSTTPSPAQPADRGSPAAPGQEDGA
Sequence of Tyrosine-protein kinase Blk (Homo sapiens) (P51451 2-505 limits assumed): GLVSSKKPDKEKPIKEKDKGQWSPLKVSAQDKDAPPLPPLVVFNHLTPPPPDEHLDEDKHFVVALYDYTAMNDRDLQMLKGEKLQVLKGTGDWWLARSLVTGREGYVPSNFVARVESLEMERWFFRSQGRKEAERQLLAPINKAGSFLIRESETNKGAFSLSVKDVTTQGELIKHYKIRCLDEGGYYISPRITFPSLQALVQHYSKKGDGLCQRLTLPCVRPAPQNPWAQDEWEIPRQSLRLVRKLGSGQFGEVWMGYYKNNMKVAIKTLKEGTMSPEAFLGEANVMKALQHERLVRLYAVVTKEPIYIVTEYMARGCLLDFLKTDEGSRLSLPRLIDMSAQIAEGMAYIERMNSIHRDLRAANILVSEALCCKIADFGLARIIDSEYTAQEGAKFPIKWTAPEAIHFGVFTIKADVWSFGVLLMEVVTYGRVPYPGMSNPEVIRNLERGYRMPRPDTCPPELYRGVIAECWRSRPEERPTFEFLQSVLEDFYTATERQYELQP

Take `Cc1ccc2c(-c3ccnc(Nc4ccc5c(c4)OCCO5)n3)c(-c3ccc(C(F)(F)F)cc3)nn2n1`: the inhibition in assay [1] worked out at 1.14%; in assay [2], 3.28%; in [3] it was 4.48%; in [4] it was 0.94%; in [5], 0.39%; in assay [6], 3.26%. Further, the inhibition was 0.75% in assay [7], 1.71% in assay [8] and -2.99% in assay [9].
With `COc1cccc(-n2ncc3c(N/N=C/c4ccc(S(C)(=O)=O)cc4)ncnc32)c1`, the inhibition in assay [1] came to 1.34%; in [2], 7.91%; in assay [3], 38.4%; in assay [10], 10.1%; in assay [4] it was 30.7%; in assay [5] it was 6.33%. Also, the inhibition in [6] is 26.8%; in [7], -4.35%; in assay [8] it was -3.39%; in assay [9], 5.8%.
Turning to `c1ccc(Cc2nc3ccc(Nc4ncnc5ccccc45)cc3[nH]2)cc1`, the inhibition in assay [1] is -3.16%; in assay [2] it was 2.78%; in [3], 7.6%; in assay [10], 5.75%; in [4], 5.59%; in assay [5], 5.48%. Further, the inhibition was 5.84% in [6], 0.25% in [7], 1.7% in [8] and 8.17% in assay [9].
On to `NS(=O)(=O)c1cccc(Nc2cc(-c3ccc(F)cc3)n[nH]2)c1`, for which the inhibition was -3.83% in assay [1]; 2.05% in assay [2]; 6.41% in assay [3]; -2.37% in assay [10]; 4.82% in assay [4]; 1.68% in [5]. Further, the inhibition in assay [6] amounted to 3.52%; in assay [7] it was 0.73%; in assay [8], 0.11%; in assay [9] it was 4.6%.
`Cc1ccc(O)cc1Nc1ccnc2ccc(S(C)(=O)=O)cc12`: the inhibition in assay [2] stood at 42.8%; in [3], 91.4%; in [10], 76.5%; in assay [4], 93.2%; in assay [5] it was 95.3%; in assay [6], 103%. In addition, the inhibition in [7] was 63.8%; in assay [8], 77.3%; in assay [9], 70.3%.
`N#Cc1cccc(Nc2nccc(-c3cnn4ncccc34)n2)c1`: the inhibition in assay [1] is 33.8%; in [2] it was 5.38%; in assay [3], 26.5%; in assay [10], 4.87%; in assay [4] it was 39.7%; in assay [5], 5.32%. In addition, the inhibition in assay [6] stood at 23.5%; in [7], 2.23%; in assay [8], 5.13%; in assay [9] it was 5.02%.
Turning to `NS(=O)(=O)c1ccc(N/N=C2\C(=O)Nc3ccc(Cl)cc32)cc1`, the inhibition in [1] is -3.81%; in assay [2] it was 2.51%; in assay [3], 6.13%; in assay [10], -0.25%; in assay [4], 4.68%; in assay [5] it was 2.27%. The inhibition in [6] worked out at 5.96%; in assay [7], 0.31%; in assay [8] it was 0.56%; in [9], 4.9%.
On to `CN(c1ccc(NC(=O)Nc2ccc(OC(F)(F)F)cc2)cc1)c1ccnc(Nc2cccc(S(N)(=O)=O)c2)n1`, for which the inhibition turned out to be 16.2% in assay [1]; 29.4% in assay [2]; 86.3% in [3]; 5.28% in assay [10]; 26.1% in [4]; 16.1% in [5]. Besides, the inhibition in [6] was 77.1%; in assay [7], 0.33%; in [8], 5.19%; in assay [9] it was 3.6%.
Regarding `CC(C)c1ccc(Nc2nccc(-c3cnn4ncccc34)n2)cc1`, the inhibition in [1] is 0.39%; in assay [2], 1.48%; in assay [3], 4.76%; in assay [4], 5.9%; in [5] it was 3.47%; in assay [6], 6.47%. For the same molecule, the values for the inhibition in assay [7], in [8] and in assay [9] were -1.04%, -0.53% and 4.27%, respectively.
For `C[C@@H](Oc1cc(-n2cnc3ccc(OCC4CCN(C)CC4)cc32)sc1C(N)=O)c1ccccc1C(F)(F)F`, the inhibition in assay [1] is 12.8%; in assay [2], 1.16%; in assay [3] it was 14.4%; in [10] it was -1.33%; in assay [4], -2.09%; in assay [5], -0.71%. In addition, the inhibition is -4.24% in assay [6], 0.52% in [7], -1.06% in assay [8] and -4.98% in assay [9].
On to `COc1cc(/C=N/Nc2ncnc3c2cnn3C(C)C)ccc1O`, for which the inhibition was -0.23% in assay [1]; 4.73% in [2]; 45% in assay [3]; 2.71% in [10]; 17.1% in [4]; 1.02% in assay [5]. The inhibition in assay [6] is 4.8%; in assay [7], -0.92%; in assay [8], 0.84%; in [9], 0.38%.
For the molecule `O=C1Nc2ccccc2/C1=C/Nc1ccc2[nH]c(=O)[nH]c2c1`, the inhibition in assay [2] came out at 7.96%; in assay [3] it was 33%; in assay [10], 5.38%; in assay [4], 7.7%; in assay [5] it was 4.56%; in assay [6], 8.06%. Also, the inhibition is 0.87% in assay [7], 4.29% in assay [8] and 6.52% in [9].
As to `CCCN1CCCC(c2ccc(Nc3nc(Nc4cc(F)ccc4C(N)=O)c4cc[nH]c4n3)c(OC)c2)C1` (stereo unspecified), the inhibition worked out at 57.4% in assay [1]; 2.11% in [2]; 6.81% in assay [3]; 5.67% in assay [10]; 5.71% in assay [4]; 18.1% in assay [5]. Moreover, the inhibition in assay [6] was 67.8%; in assay [7], 0.49%; in assay [8], -1.31%; in assay [9], 2.66%.
`OCc1ccc(-c2nc(-c3ccccn3)c(-c3ccc4c(c3)OCO4)[nH]2)cc1`: the inhibition was -3.37% in assay [1]; 3.13% in [2]; 5.92% in [3]; -2.19% in [10]; 4.67% in assay [4]; 4.49% in assay [5]. Moreover, the inhibition in [6] worked out at 5.07%; in [7], 3.02%; in assay [8], 3.51%; in assay [9], 3.92%.
